Reference: ChEMBL document CHEMBL4513216, “Probing the Open Global Health Chemical Diversity Library for Multistage-Active Starting Points for Next-Generation Antimalarials” (ACS Infect Dis, 2020)
In all, about 65,000 compounds went through this assay and about 2,100 (3.2%) showed an effect of 50% or more. The median lay at about -52%. For the sample, strong results were picked, then their nearest neighbours and some compounds at random.

The compounds below were run on Plasmodium falciparum (assay: Screen against P. falciparum Asexual Blood Stage (ABS), at 5uM). Conditions: tested at 5 uM.
Format: functional, Dd2

Row | SMILES | INHIBITION
1 | CNC(=O)c1nc(CN2CCOC(Cc3ccc(F)cc3)C2)no1 (stereo unspecified) | 51.7%
2 | CN1CCOC(CNC(=O)C2(c3cccc(C(F)(F)F)c3)CCCC2)C1 (stereo unspecified) | 55.9%
3 | O=C(NCCCn1ccnc1)NCC(c1ccco1)N1CCCC1 (stereo unspecified) | -96.3%
4 | c1coc(-c2noc(CN3CCCC(Cn4cncn4)C3)n2)c1 (stereo unspecified) | -29%
5 | O=C([C@H]1CCCO1)N1CCCC2(COCCN(c3ccccc3)C2)C1 (stereo partly specified) | 25.2%
6 | CC(=O)N1CCN(c2nc3c(cnn3C(C)(C)C)c(=O)[nH]2)CC1 | -76.5%
7 | CN(Cc1ccccc1)CC1CC2(CO1)CN(c1nncs1)C2 (stereo unspecified) | -0.698%
8 | CC(OCC1CC1)C(=O)Nc1ncn(CC(=O)N2CCCCCC2)n1 (stereo unspecified) | 36.5%
9 | Cc1cccc(CN2CCOC(C)(C(=O)N3CCOCC3)C2)n1 (stereo unspecified) | -28.9%
10 | COCCN1C[C@@H]2CC[C@H]1CN(C(=O)c1ccc(Cl)cc1)C2 | -61.5%
11 | Clc1cc(NCc2ccncc2)nc2[nH]ccc12 | 64.9%
12 | CCOc1ccccc1C(N)CC(C)C (stereo unspecified) | 33.2%
13 | CN(C)C(=O)CN1CCCC(c2nccnc2-c2cccc(Cl)c2)C1 (stereo unspecified) | 6.94%
14 | Cc1cc(C(F)(F)F)nc(CNC(=O)CCn2cccn2)n1 | -223%
15 | Cc1ccc2nc(C3CCCN3Cc3cccc(CCN)c3)[nH]c2c1 (stereo unspecified) | 41.2%
16 | CN(C)CCNC(=O)c1nc2c(s1)CCCN2C(=O)C1CC1 | 25.4%
17 | CC(C)n1nc2c(cc1=O)CN(c1ncnc3ccsc13)CC2 | -31%
18 | CNS(=O)(=O)c1cccc(C(C)NCc2ccc(C)c(C)c2)c1 (stereo unspecified) | 63.4%
19 | CCN(C(=O)CN1CCn2c(nnc2C2CC2)C1)C1=CCCCC1 | -67.6%
20 | Clc1cccnc1N1CCC(C2CCN(Cc3cccnc3)CC2)C1 (stereo unspecified) | -49.5%
21 | CC(C)c1ncc2c(n1)CN(c1ncnc3[nH]ccc13)CC2 | 4.74%
22 | Cn1c(CCC(=O)N2CCCC3(CC2)CNC(=O)O3)nc2cccnc21 (stereo unspecified) | -38.1%
23 | COc1ccc2c(c1)C(=O)NC1(CC2)CCN(Cc2ccccn2)C1 (stereo unspecified) | -30.5%

Row | SMILES | INHIBITION
24 | O=C([C@@H]1CC[C@@H]2[C@@H](CCN2Cc2ccoc2)O1)N1CCCC1 | -94.6%
25 | CCn1cc(CN2CCCC(c3[nH]ncc3-c3ccc(F)cc3)C2)cn1 (stereo unspecified) | 60.9%
26 | Cc1cc(N(C)C)nc(N(C)Cc2csc(C)n2)n1 | 51.4%
27 | CN1CCC2(Cc3ccccc3CN(C(=O)Cc3cccc(Cl)c3)C2)C1 (stereo unspecified) | 54.8%
28 | CN1CCCC1CNC(=O)CCOc1ccc(Br)cc1 (stereo unspecified) | 62.6%
29 | CN(C)C1Cc2ccccc2N(S(=O)(=O)c2ccc(C#N)cc2)C1 (stereo unspecified) | 49.9%
30 | c1cnn(CCCO[C@@H]2CC[C@H]3[C@H]2OCCN3CC2CC2)c1 | -65.8%
31 | CC(CNC(=O)c1cccnc1)Oc1ccc(F)cc1 (stereo unspecified) | -61.4%
32 | CNS(=O)(=O)c1cccc(C(C)NCc2ccsc2)c1 (stereo unspecified) | 67.2%
33 | O=C(Nc1ccccc1)C1CN(Cc2ccco2)CC12CCOCC2 (stereo unspecified) | -3.58%
34 | CC(C)C(=O)N1CCC(C2C(=O)Nc3ccccc32)CC1 (stereo unspecified) | -81.3%
35 | CC(C)CC(NCc1cccs1)c1ccccn1 (stereo unspecified) | -21.4%
36 | CC(C)c1cc(C(=O)N2CCCC(Cn3cc(CO)nn3)C2)on1 (stereo unspecified) | -137%
37 | Cc1ccc(O)c(CN(CCCn2ccnc2)Cc2ccc(C)s2)c1 | 43%
38 | CN(C)Cc1ccc(C(=O)N2CCCC(COc3ccc(F)cc3)C2)o1 (stereo unspecified) | 17.1%
39 | NC(=O)c1ccc(CN2C(=O)C3(CCNCC3)Nc3ccccc32)cc1 | -3.53%
40 | O=C(NCC(=O)N1CCCC1)c1nn(-c2ccccc2F)cc1O | -120%
41 | Cc1cc2[nH]c(=O)oc2cc1S(=O)(=O)N1C[C@@H](N(C)C)[C@H](C(C)C)C1 | -101%
42 | CC(C)N1CCC2(C=C(C(=O)N(C)C)c3ccccc32)CC1 | -3.5%
43 | CS(=O)(=O)N1CCC(c2ccncn2)CC1 | -94.7%
44 | CN(C)CCN(Cc1ccc(C(F)(F)F)cc1)C(=O)c1cc[nH]n1 | 35.8%
45 | COc1ccc(C(=O)C2CCCN(c3cc(C#N)ccn3)C2)cc1F (stereo unspecified) | -126%
46 | CNc1cncc(C2CCCN2Cc2ccn(C)n2)n1 (stereo unspecified) | -1.9%

Row | SMILES | INHIBITION
47 | Clc1cc(CN2CCCC2Cn2cncn2)c2ncccc2c1 (stereo unspecified) | 2.88%
48 | CC(C)n1ccnc1CN1CCCN(C(=O)c2cnc[nH]2)CC1 | 60.4%
49 | CO[C@H]1CN(C(C)C)C[C@@H]1NC(=O)c1cc(-c2ccccc2F)n[nH]1 | -41.9%
50 | Cc1nc(C2CCCN2CCCn2c(=O)oc3ccccc32)no1 (stereo unspecified) | -44.1%
51 | CCC1=N[C@@]2(CC[C@@H]3CN(Cc4ccccc4F)C[C@@H]32)C(=O)N1CC | 39.8%
52 | Cc1ncc(CN(C)CC(O)c2ccc(OC(F)(F)F)cc2)s1 (stereo unspecified) | 64%
53 | CC(C)c1nc(CN2CCCCC2Cn2cncn2)cs1 (stereo unspecified) | -30.9%
54 | COC(=O)c1ccc(-c2noc(CN(CCO)Cc3cccs3)n2)cc1 | -63.8%
55 | NCCc1nc(N(Cc2nccs2)C2CC2)c2ccccc2n1 | -53.9%
56 | CC1CCN(C(=O)CN2CC(c3nc(C4CC4)no3)C2)CC1 | -20.1%
57 | CCn1cc(NC(=O)CN2CCC(Oc3ccc(F)cc3)CC2)c(C)n1 | -33.8%
58 | CN1CC(=O)N(c2cccc(F)c2)CC12CCN(Cc1nccs1)C2 (stereo unspecified) | -71.1%
59 | Cc1nc(CN2CCCC(CCc3ccccc3F)C2)c[nH]1 (stereo unspecified) | 36.5%
60 | Cc1cccn2cc(CN3CCCC(c4ccn[nH]4)C3)nc12 (stereo unspecified) | -34%
61 | c1ncn(CC2CCCN2Cc2cn3ccsc3n2)n1 (stereo unspecified) | -64.9%
62 | O=C1CC(c2ccc(C(=O)O)cc2)c2c(sc3c2CCCC3)N1 (stereo unspecified) | -3.15%
63 | C[C@@H](O)[C@H](NC(=O)c1csc2nc(-c3ccccc3F)cn12)C(N)=O | -41.1%
64 | c1ncn(Cc2nnc(C3CCN(CC4CC4)CC3)n2C2CC2)n1 | -88.1%
65 | Cn1ccnc1CNCCNc1ncc(Cl)cc1Cl | 41.8%
66 | CN(C)CCCn1ccc(-c2cccc(-c3ccccn3)c2)n1 | 61%
67 | CC(O)(CN1CCN(CCO)CC1)c1cccc(C(F)(F)F)c1 (stereo unspecified) | 45.7%
68 | COc1ccc(C2CCCN2C(=O)NCCCn2cccn2)cc1 (stereo unspecified) | -90.4%
69 | CC(C)NC(=O)CN1CCC(c2cccc(F)c2)C1 (stereo unspecified) | 54.9%

Row | SMILES | INHIBITION
70 | COC(=O)c1ccc(NC(C)c2ccc3c(c2)NC(=O)CO3)nn1 (stereo unspecified) | -143%
71 | Cc1nn(C)c(C)c1C1CCCN1Cc1cccc(OCC(N)=O)c1 (stereo unspecified) | -22.6%
72 | Cc1cc(CN2CCCC2)cc(Oc2ccc3c(c2)CC(CN)O3)c1 (stereo unspecified) | 28.4%
73 | O=S(=O)(Cc1c(F)cccc1Cl)NCCCN1CCCCCC1 | 50.1%
74 | O=C(NCCc1ccccc1F)NCC(O)c1cccc(F)c1 (stereo unspecified) | -156%
75 | CCn1ncc(CN2C[C@@H]3CCCN3C[C@@H]2CCSC)c1C | -116%
76 | O=c1[nH]c(NC2CCCC2)nc2nccc(-c3cccs3)c12 | 56.6%
77 | NC(C(=O)N1CCSc2ccccc2C1)c1ccccc1 (stereo unspecified) | 60.9%
78 | O=C(CC1C=CCC1)Nc1ncn(CC(=O)N2CCCCCC2)n1 (stereo unspecified) | 23.2%
79 | CN(C)[C@@H]1CCN(S(C)(=O)=O)[C@H]1Cc1ccccc1 | 19.4%
80 | CN(Cc1ccccn1)C1CCCN(Cc2noc(C3CC3)n2)C1 (stereo unspecified) | -128%
81 | Cc1cccc(Nc2cc(C3CCCN(CC(N)=O)C3)ccn2)n1 (stereo unspecified) | -10.4%
82 | COc1ccc(CNc2c(N3CCN(C(C)=O)CC3)c(=O)c2=O)cc1 | -16.8%
83 | Cc1ccc(N2CCC(Nc3ccc4nnc(C)n4n3)CC2)nc1 | -89%
84 | CCC[C@H]1CN(S(=O)(=O)c2ccc(-c3c(C)noc3C)s2)C[C@@H]1N | 72.8%
85 | COCC(=O)N1C[C@H]2CNC[C@@]2(C(=O)NCc2cc(C)n[nH]2)C1 | 4.75%
86 | Cc1noc(C)c1CNC1CCN(c2ccccc2OC(F)F)C1 (stereo unspecified) | 63.7%
87 | CCn1ccnc1CN1CCCC1Cn1cc(C)cn1 (stereo unspecified) | 65.6%
88 | COc1c(CNC2CCCOc3ccc(F)cc32)c(C)nn1C (stereo unspecified) | 29%
89 | COc1ccc(CN(C)[C@@H]2CN(C(=O)c3cncs3)C[C@H]2O)cc1 | -40.5%
90 | O=C(CCc1ccccn1)N1CCCC(n2cncn2)C1 (stereo unspecified) | -46.3%
91 | CC(C(=O)Nc1ccc(N2CCOCC2)nc1)n1cncn1 (stereo unspecified) | -27%
92 | CC(C)CN1CC[C@@H]2[C@@H]1CCN2S(=O)(=O)c1cccs1 | 17.9%

Row | SMILES | INHIBITION
93 | CC1(C)CNC(=O)CN(C(=O)COc2ccccc2)C1 | -24.2%
94 | NCc1ccc(OC(F)F)cc1OC(F)F | -38.5%
95 | COc1ccc(C2CCCN2C(=O)NCCCn2ccnc2)cc1 (stereo unspecified) | 61.9%
96 | O=C(NC1CC1)N1CCOCC2(C1)CN(c1ccccc1)C(=O)CO2 (stereo unspecified) | -77.9%
97 | COCCN(C)C(=O)Nc1ccc2c(ccn2CCOC)c1 | -178%
98 | c1cnc2c(c1)cc(C1CCOCC1)n2CCN1CCOCC1 | -7.49%
99 | N[C@@H]1CC[C@@H](Nc2nccc(CCC(F)(F)F)n2)C1 | -4.32%
100 | CCC[C@@H]1CN(Cc2cc3c(cc2OC)OCO3)C[C@H]1C(=O)O | -43.7%
101 | COCC1CN(C(=O)Cc2ccccn2)Cc2ncnn2C1 (stereo unspecified) | -70.5%
102 | Cc1cc(C(N)=O)c2c(Br)cccc2n1 | -105%
103 | COc1cccc(CNCCc2cc(F)cc3c2OCOC3)c1OC | 56.8%
104 | N#Cc1ccc(CN2CCCC2Cn2cccn2)c(F)c1 (stereo unspecified) | -129%
105 | CCN(CC)c1nc2ccsc2c(=O)n1CCC(=O)NCc1ccco1 | -83%
106 | Cc1cc(C2CCCN(CC(=O)N3CCCc4ccccc43)C2)n[nH]1 (stereo unspecified) | -8.74%
107 | CCc1ccc(NC(=O)CCN2CC(n3nc(C)cc3C)C2)cc1 | -12.9%
108 | CCn1cnnc1CNC(=O)N1CCN(c2ccccc2Cl)CC1 | -79.9%
109 | Cc1ccsc1-c1cccc(-c2ccn(CC3CCNC3)n2)c1 (stereo unspecified) | 61.7%
110 | CCN1CCC2(CC1)CC(COC)N(Cc1csc(C)n1)C2 (stereo unspecified) | -19.2%
111 | Cc1cnn(CC2CCN(CC(O)c3ccc(F)cc3)CC2)c1 (stereo unspecified) | 29.3%
